16 compounds from PubChem BioAssay can be followed below.

Activity calls are given as the source filed them. Unless noted, no stated cut-off is given here; in the data, active means nuclear beta-catenin stimulation mostly above about 4.2% (no sharp cut-off); inactive means mostly below about 10%.

Assay [1] can be described thus: Wnt pathway potentiators raising nuclear beta-catenin – imaging, WNT3A-conditioned medium, mouse C2C12, NPC library, primary screen (AID 1117326). Further: reference of the scale not given here. The following applies: stronger effect = higher value.
Assay [2] can be described thus: stimulators of insulin release from INS-1E, primary screen, cell-based, 5 mM glucose, NPC library (AID 1117329;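 active means compound raises insulin release from rat beta cells at 5 mM glucose, no numeric limit stated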; further: reference of the scale not given here). Particulars: rat INS-1E insulin secretion, at 10 µM, stronger effect = higher value.
The nature of assay [3]: growth inhibition of GSK3B-pretreated HCT116 cells – cell-based, CellTiter-Glo, 0.2 to 20 µM (AID 1117336;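 active means compounds lowering colon cancer cell viability after pretreatment blocking the GSK3B kinase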). The following applies: HCT116 viability after GSK3B inhibitor, at 20 µM, stronger effect = higher value.
Assay [4] in a line: inhibition of endothelial tube formation, primary screen, imaging, VEGF stimulated, CD31 staining, tube area, NPC library (AID 1117340;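 active means compound that reduces growth-factor-driven endothelial tube area in a mixed cell culture, no cutoff stated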). The following applies: VEGF-stimulated ADSC/ECFC co-culture, at 10 µM, stronger effect = higher value.
Assay [5] is described as follows: GLP1 release stimulators, primary, NCI-H716, NPC library (AID 1117341;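 active means compound raises GLP1 secretion from the human gut endocrine cells, with no numeric limit stated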; further: reference of the scale not given here). The following applies: NCI-H716 cells, at 10 µM, stronger effect = higher value.
Assay [6] can be described thus: HCT116 colon cancer cell growth inhibition, primary screen, CellTiter-Glo luminescence, NPC library (AID 1117342;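 active means compounds that lower survival of HCT116 colon cancer cells in the luminescence readout, no numeric limit stated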). Particulars: at 20 µM (top of the series).
Assay [7] can be described thus: reduced SW480 viability measured with CellTiter-Glo, NPC library, primary (AID 1117343;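 active means compounds that lower viability of the colon cancer cells in the luminescence readout, with no numeric limit stated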). Particulars: CellTiter-Glo luminescence; at 20 µM (top of the series).
The nature of assay [8]: NPC library primary testing for decreased DLD-1 cell viability via CellTiter-Glo (AID 1117346;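 active means compounds that lower survival of DLD-1 colon cancer cells in the luminescence readout, no cutoff given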). Particulars: DLD-1 viability, CellTiter-Glo luminescence; at 20 µM (top of the series).

For the compound `CN=C(N)NC(=O)Nc1c(C)cccc1C`, the nuclear beta-catenin stimulation in assay [1] (at 10 µM) was -1.8% (inactive); in assay [1] (stimulation, at 2 µM) it was -0.4%. Further, in assay [2], the insulin secretion stimulation was -1.2% (inactive). In assay [3], the viability decrease was -12.4% (inactive). Further, in assay [4], the tube area decrease is -1.8% (inactive). Also, in assay [5], the GLP1 secretion stimulation was -0.6% (inactive). Also, the inhibition of viability in assay [6] was 11.3% (inactive). In addition, the viability decrease (inhibition) in assay [7] was -1.5% (active); in assay [8], -0.9% (inactive).
Take `c1ccc(-c2nc[nH]c2-c2ccccc2)cc1`: the nuclear beta-catenin stimulation in assay [1] (at 10 µM) was 0.2% (inactive); in assay [1] (stimulation, at 2 µM), 2.7%. The insulin secretion stimulation in assay [2] is -1.3% (inactive). In addition, the viability decrease in assay [3] is -7.1% (inactive). Besides, the tube area decrease in assay [4] was 12.1% (inactive). In assay [5], the GLP1 secretion stimulation was 3.1% (inactive). Further, the inhibition of viability in assay [6] was -17.5% (inactive). For the same compound, the results for the viability decrease (inhibition) in assay [7] and in assay [8] were 55% (active) and -0.05% (inactive), respectively.
On to `CC(=O)c1ccc(O)c(C(N)=O)c1`, for which the nuclear beta-catenin stimulation in assay [1] (at 10 µM) is 0.2% (inactive); in assay [1] (stimulation, at 2 µM), -1.6%. The insulin secretion stimulation in assay [2] was 0.6% (inactive). Further, the viability decrease in assay [3] was 20.8% (inactive). The tube area decrease in assay [4] was -0.3% (inactive). Besides, in assay [5], the GLP1 secretion stimulation is 1.6% (inactive). In assay [6], the inhibition of viability was 0.1% (inactive). Besides, the figures for the viability decrease (inhibition) in assay [7] and in assay [8] were -10.5% (inactive) and 6.9% (inactive), respectively.
For the compound `CC(=O)O[C@H]1C[C@@H]2CC[C@H]3[C@H]4C[C@H]([N+]5(C)CCCCC5)[C@@H](OC(C)=O)[C@@]4(C)CC[C@@H]3[C@@]2(C)C[C@H]1[N+]1(C)CCCCC1`, the nuclear beta-catenin stimulation is 0.7% (inactive) in assay [1] (at 10 µM) and 0.2% in assay [1] (stimulation, at 2 µM). In assay [2], the insulin secretion stimulation was -1.1% (inactive). Further, the viability decrease in assay [3] was -2.7% (inactive). Moreover, the tube area decrease in assay [4] is 9.9% (inactive). Moreover, the GLP1 secretion stimulation in assay [5] was -1.6% (inactive). In addition, in assay [6], the inhibition of viability is -3.6% (inactive). Besides, the viability decrease (inhibition) in assay [7] was -1.7% (active); in assay [8], -2.8% (inactive).
For `CC(=O)OC[C@H]1O[C@@H](OC(C)=O)[C@H](OC(C)=O)[C@@H]1OC(C)=O`, the nuclear beta-catenin stimulation in assay [1] (at 10 µM) was -0.3% (inactive); in assay [1] (stimulation, at 2 µM) it was -1.5%. In assay [2], the insulin secretion stimulation is -1.25% (inactive). In addition, in assay [3], the viability decrease is -0.8% (inactive). In assay [4], the tube area decrease was 9.6% (inactive). Further, the GLP1 secretion stimulation in assay [5] was -1.3% (inactive). In addition, the inhibition of viability in assay [6] was 12.6% (inactive). Further, the viability decrease (inhibition) is 13.1% (inactive) in assay [7] and 4.4% (inactive) in assay [8].
On to `COc1ccccc1OCC1CNC(=O)O1` (centres undefined), for which the nuclear beta-catenin stimulation in assay [1] (at 10 µM) is -2% (inactive); in assay [1] (stimulation, at 2 µM), 0.2%. The insulin secretion stimulation in assay [2] was 0.9% (inactive). The viability decrease in assay [3] is -16.8% (inactive). The tube area decrease in assay [4] was -6.7% (inactive). The GLP1 secretion stimulation in assay [5] was -1.6% (inactive). Moreover, the inhibition of viability in assay [6] is 4.4% (inactive). For the same compound, the viability decrease (inhibition) in assay [7] is 15.3% (inactive); in assay [8], -2.8% (inactive).
In the case of `CCOc1ccccc1O[C@H](c1ccccc1)[C@H]1CNCCO1`, the nuclear beta-catenin stimulation in assay [1] (at 10 µM) was -0.4% (inactive); in assay [1] (stimulation, at 2 µM), -2.9%. The insulin secretion stimulation in assay [2] is 5.4% (inactive). In addition, the viability decrease in assay [3] is -2.9% (inactive). Moreover, the tube area decrease in assay [4] was -5.2% (inactive). Besides, the GLP1 secretion stimulation in assay [5] is 0.6% (inactive). For the same compound, the inhibition of viability in assay [6] is 22.7% (inactive). In addition, the viability decrease (inhibition) is 6.2% (inactive) in assay [7] and 18.8% (inactive) in assay [8].
For the compound `C#CC(C)(CC)OC(=O)c1ccccc1C(=O)O` (centres undefined), the nuclear beta-catenin stimulation in assay [1] (at 10 µM) was 3.1% (inactive); in assay [1] (stimulation, at 2 µM) it was 1.3%. Further, the insulin secretion stimulation in assay [2] is -0.2% (inactive). For the same compound, the viability decrease in assay [3] is -19% (inactive). For the same compound, the tube area decrease in assay [4] is -5.2% (inactive). In assay [5], the GLP1 secretion stimulation is 3.4% (inactive). The inhibition of viability in assay [6] was 5.2% (inactive). Further, the viability decrease (inhibition) is 11.9% (inactive) in assay [7] and -12.1% (inactive) in assay [8].
`O=C(O)c1ccccc1Nc1cc(Cl)ccc1C(=O)O`: the nuclear beta-catenin stimulation in assay [1] (at 10 µM) was 2% (inactive); in assay [1] (stimulation, at 2 µM) it was -1.8%. Besides, in assay [2], the insulin secretion stimulation was 0.5% (inactive). Besides, in assay [3], the viability decrease is 2.4% (inactive). Besides, in assay [4], the tube area decrease was -18.4% (inactive). Besides, in assay [5], the GLP1 secretion stimulation is 0.1% (inactive). Also, the inhibition of viability in assay [6] was -1.2% (inactive). Further, the viability decrease (inhibition) is -23.2% (inactive) in assay [7] and -18.7% (inactive) in assay [8].
As to `NCCNc1cccc2ccccc12`, the nuclear beta-catenin stimulation in assay [1] (at 10 µM) was 1.9% (inactive); in assay [1] (stimulation, at 2 µM) it was 1.1%. In addition, in assay [2], the insulin secretion stimulation is 1.9% (inactive). The viability decrease in assay [3] was -5.55% (inactive). Further, the tube area decrease in assay [4] is -35.7% (inactive). Moreover, in assay [5], the GLP1 secretion stimulation is 0.6% (inactive). Further, the inhibition of viability in assay [6] is 17.2% (inactive). For the same compound, the figures for the viability decrease (inhibition) in assay [7] and in assay [8] were 51.5% (active) and 7.9% (inactive), respectively.
For the compound `O=C(OCC1(COC(=O)c2cccnc2)CCCC(COC(=O)c2cccnc2)(COC(=O)c2cccnc2)C1O)c1cccnc1`, the nuclear beta-catenin stimulation in assay [1] (at 10 µM) was -1.3% (inactive); in assay [1] (stimulation, at 2 µM) it was -0.2%. For the same compound, in assay [2], the insulin secretion stimulation was 7.7% (inactive). In addition, the viability decrease in assay [3] was -3.6% (inactive). Besides, the tube area decrease in assay [4] was -7.3% (inactive). Also, in assay [5], the GLP1 secretion stimulation is -3.3% (inactive). The inhibition of viability in assay [6] is 9.9% (inactive). Also, the viability decrease (inhibition) in assay [7] and in assay [8] was -3.1% (inactive) in each case.
In the case of `COc1cc(OC)nc(O[C@H](C(=O)O)C(OC)(c2ccccc2)c2ccccc2)n1`, the nuclear beta-catenin stimulation is 2.7% (inactive) in assay [1] (at 10 µM) and -0.4% in assay [1] (stimulation, at 2 µM). Besides, in assay [2], the insulin secretion stimulation is 1% (inactive). Besides, in assay [3], the viability decrease was 1.1% (inactive). The tube area decrease in assay [4] is -16.9% (inactive). The GLP1 secretion stimulation in assay [5] was 3.3% (inactive). In addition, in assay [6], the inhibition of viability was 1.2% (inactive). Moreover, the viability decrease (inhibition) in assay [7] was 6.1% (inactive); in assay [8] it was 2.4% (inactive).
For `Cc1ccc(S(=O)(=O)NC(=O)NC2CCCC2)cc1`, the nuclear beta-catenin stimulation in assay [1] (at 10 µM) is 0.2% (inactive); in assay [1] (stimulation, at 2 µM) it was 0.6%. Further, the insulin secretion stimulation in assay [2] was 15.2% (inactive). In assay [3], the viability decrease was -1.25% (inactive). In assay [4], the tube area decrease is -10.7% (inactive). Further, the GLP1 secretion stimulation in assay [5] is -0.4% (inactive). Also, the inhibition of viability in assay [6] was -18.5% (inactive). Further, the results for the viability decrease (inhibition) in assay [7] and in assay [8] were 44.9% (inactive) and 9.95% (inactive), respectively.
On to `CC(C)C(=O)Nc1cccc(C2CN3CCSC3=N2)c1` (centres undefined), for which the nuclear beta-catenin stimulation in assay [1] (at 10 µM) is 1.5% (inactive); in assay [1] (stimulation, at 2 µM), 1.8%. Moreover, in assay [2], the insulin secretion stimulation is -0.5% (inactive). The viability decrease in assay [3] is -30.9% (inactive). The tube area decrease in assay [4] was -4.2% (inactive). Further, the GLP1 secretion stimulation in assay [5] is 5% (inactive). Besides, the inhibition of viability in assay [6] was 4.17% (inactive). Besides, the figures for the viability decrease (inhibition) in assay [7] and in assay [8] were 13% (inactive) and -14.4% (inactive), respectively.
`Oc1ccccc1`: the nuclear beta-catenin stimulation in assay [1] (at 10 µM) is -0.4% (inactive); in assay [1] (stimulation, at 2 µM) it was 0.2%. In addition, in assay [2], the insulin secretion stimulation is -0.2% (active). Further, in assay [3], the viability decrease is -6.9% (inactive). Besides, the tube area decrease in assay [4] was -36.6% (inactive). For the same compound, the GLP1 secretion stimulation in assay [5] was 0.5% (inactive). Besides, the inhibition of viability in assay [6] is -11.1% (inactive). Besides, the viability decrease (inhibition) in assay [7] is 42.7% (inactive); in assay [8] it was 0.9% (inactive).
Consider `COc1ccc(OC(=O)N(CC(=O)O)Cc2ccc(OCCc3nc(-c4ccccc4)oc3C)cc2)cc1`, for which the nuclear beta-catenin stimulation in assay [1] (at 10 µM) was 1% (inactive); in assay [1] (stimulation, at 2 µM), -0.5%. Moreover, the insulin secretion stimulation in assay [2] is -0.3% (inactive). The viability decrease in assay [3] is 100% (active). Also, the tube area decrease in assay [4] was -9% (inactive). Also, the GLP1 secretion stimulation in assay [5] is 51.7% (active). In addition, the inhibition of viability in assay [6] is 86.4% (active). Also, the viability decrease (inhibition) is 105% (active) in assay [7] and 91.5% (active) in assay [8].
